High-throughput results: PubChem BioAssay, National Center for Advancing Translational Sciences (NCATS)
This is a sample that favours compounds with a hit; in the whole collection about 1.3% have one here.
MBNL1-CUG inh: MBNL1-poly(CUG) RNA binding inhibition. Q9NR56. TR-FRET MBNL1-His/biotin-(CUG)12 binding, 665/545 ratio. Potency, µM (top dose mostly 57.5 µM), hits mostly inhibitors. actives 0.036% (n = 280,000). AID 2675; active = well fitted inhibition curve with a large enough effect in the signal ratio, with a control signal flat, not every such curve was filed as active; inconclusive = small, poorly fitted or top-dose-only effect, or effect the other way, or a change in a side signal; inactive = no such curve, though single readings can be large or run the other way; the % refers to the signal ratio
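TR-FRET readout: Ex 340 nm, 665/545 nm emission ratio, normalized to buffer-only (basal) and MBNL1-(CUG)12 controls. Complex of MBNL1-His with Biotin-(CUG)12, compounds 92 nM–58 uM, incubated 60 min at room temperature.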
KCNH2 3.1 inh: KCNH2 3.1 (human) potassium channel inhibition. U2OS KCNH2 3.1, thallium flux FluxOr; stronger effect = lower value. actives 0.95% (n = 340,000). AID 720553. activity change, % (tested at about 1.8 µM);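 active = maximum activity change below -70%; inconclusive = maximum activity change from -70% to -50%; inactive = maximum activity change above -50%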;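 note: thallium influx rate constant from kinetic fluorescence after stimulation buffer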
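We transduce U2OS cells with the mutant 3.1 virus, culture them overnight, load FluxOr with Red40 quencher for 45 min, then add stimulation buffer and read kinetically for 2 min to derive a normalized rate constant.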
TRPV1 potentiator: human TRPV1 potentiation | TRPV1-expressing cells, Fluo-8 calcium influx, capsaicin EC20 potentiation | potentiation, % at 8.33 µM | AID 540277 | actives 0.02% (n = 320,000) | Q8NER1; in the data active = potentiation above about 80%; inconclusive = between about 30% and that limit
Target sequence (Q8NER1 whole entry, looked up): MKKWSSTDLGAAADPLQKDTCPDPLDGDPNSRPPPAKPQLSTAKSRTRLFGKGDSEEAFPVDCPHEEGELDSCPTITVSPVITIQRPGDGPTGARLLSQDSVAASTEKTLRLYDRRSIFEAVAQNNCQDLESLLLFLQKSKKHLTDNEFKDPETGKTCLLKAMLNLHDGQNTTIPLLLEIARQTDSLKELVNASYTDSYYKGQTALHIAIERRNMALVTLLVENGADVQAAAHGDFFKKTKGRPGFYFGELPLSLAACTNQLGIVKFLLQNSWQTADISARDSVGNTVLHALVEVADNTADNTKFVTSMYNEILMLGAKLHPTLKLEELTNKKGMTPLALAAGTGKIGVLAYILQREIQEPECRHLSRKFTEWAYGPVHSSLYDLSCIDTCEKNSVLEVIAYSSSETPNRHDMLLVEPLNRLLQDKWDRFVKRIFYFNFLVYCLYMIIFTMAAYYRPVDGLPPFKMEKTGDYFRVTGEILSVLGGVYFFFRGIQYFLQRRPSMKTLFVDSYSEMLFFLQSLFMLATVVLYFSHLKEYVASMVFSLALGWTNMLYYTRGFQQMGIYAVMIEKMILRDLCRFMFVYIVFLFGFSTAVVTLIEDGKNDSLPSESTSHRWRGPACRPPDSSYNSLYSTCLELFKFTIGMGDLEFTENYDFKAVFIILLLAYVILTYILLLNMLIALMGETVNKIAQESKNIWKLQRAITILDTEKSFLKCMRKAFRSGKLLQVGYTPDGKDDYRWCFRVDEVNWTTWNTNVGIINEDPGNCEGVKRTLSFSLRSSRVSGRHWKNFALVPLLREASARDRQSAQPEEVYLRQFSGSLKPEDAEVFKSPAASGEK
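TRPV1-expressing cells were cultured overnight at 35.5C and loaded with Fluo-8 calcium dye for 40 to 90 min at room temperature. After a 10 s baseline, compound was added and calcium influx was read kinetically for 3 min (ex 480/em 520 nm).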
hERG WT inh: KCNH2 (human, wildtype) channel inhibition; U2OS, BacMam KCNH2, thallium flux FluxOr; stronger effect = lower value; activity change, % at 1.84 µM; actives 0.37% (n = 340,000); AID 720551;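 active = maximum activity change below -70%; inconclusive = maximum activity change between -70% and -50%; inactive = maximum activity change above -50%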
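U2OS cells were transduced with wild-type KCNH2 virus (2.03 x 10^8 / mL) for 4 h at room temperature, then cultured overnight at 37 C. Thallium flux was read with FluxOr dye. Rate constants were normalized to DMSO controls.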
TRPV1 agonist: human TRPV1 agonism; TRPV1-expressing cells, Fluo-8 calcium influx, agonist mode; Q8NER1; actives 0.19% (n = 320,000); activation, % at 8.33 µM; AID 540275; in the data active = activation above about 80%; inconclusive = between about 30% and that limit
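Cells expressing TRPV1 were dye-loaded with Fluo-8 and read kinetically: 10 s baseline, 3 min after compound (agonist portion), then 2 min after EC20 capsaicin (allosteric enhancer portion). Calcium-bound dye fluorescence at 480/520 nm.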
Each line names hits and unclear results; the compound was inactive in the other large screens.

O=C(CN1C(=O)CCC1=O)Nc1nc(-c2ccccn2)cs1	KCNH2 3.1 inh -117
Cc1ccc(C)c(C(=O)CCC(=O)Nc2ccc(F)cc2)c1	TRPV1 agonist inconclusive
COc1ccc(C(=O)NC(=S)NNC(=O)c2ccccc2C)cc1	none (no result: MBNL1-CUG inh, TRPV1 potentiator, TRPV1 agonist)
N#Cc1ccc(N2C(=O)[C@@H]3C(C(=O)c4ccc5ccccc5n4)=NN[C@@H]3C2=O)cc1	hERG WT inh -98
CSc1nc(S(C)(=O)=O)nc2[nH]c(=O)[nH]c12	none (no result: MBNL1-CUG inh, TRPV1 potentiator, TRPV1 agonist)
Cc1csc(=O)n1CCC(=O)OCc1nnc(-c2ccccc2Cl)o1	hERG WT inh -85 (no result: MBNL1-CUG inh, TRPV1 potentiator, TRPV1 agonist)
COc1nc(OC)nc(N2CCC(C(=O)NCc3ccco3)CC2)n1	none
Cc1sc2ncnc(NCC(c3ccco3)N(C)C)c2c1C (configuration not stated)	TRPV1 agonist 86.0
Cc1ccc(S(=O)(=O)N2CCN(CC(=O)N/N=C/c3ccco3)CC2)cc1	none
COc1ccc(CN2CCOCCOCCOCC2)cc1	none
CO/N=C/c1ccc(N2CCN(C(=O)c3ccc(Cl)cc3Cl)CC2)c([N+](=O)[O-])c1	MBNL1-CUG inh inconclusive, KCNH2 3.1 inh -108.7
CCc1ccc(CN2CCCC(CNS(=O)(=O)c3ccc(OC)cc3)C2)cc1 (configuration not stated)	KCNH2 3.1 inh -71
Cc1ccc(S(=O)(=O)Nc2ccc3c(c2)nc(CCN2CCCCC2)n3C)cc1	KCNH2 3.1 inh inconclusive
OC(CNC1CCCC1)COc1ccc(-c2ccccc2)cc1 (configuration not stated)	KCNH2 3.1 inh -71
CCOc1cccc2cc(C(=O)NCc3ccc(OC)cc3)c(=N)oc12	none
Oc1ccc(Cl)cc1CNc1cnc2ccccc2c1	hERG WT inh -224
Cc1ccc(C2(C)NC(=O)N(CC(=O)Nc3cc(S(=O)(=O)N4CCOCC4)ccc3OC(C)C)C2=O)cc1 (configuration not stated)	none (no result: MBNL1-CUG inh, TRPV1 potentiator, TRPV1 agonist)
Cc1ccc(N2C(=O)c3ccc(C(=O)N4CCN(Cc5ccccc5)CC4)cc3C2=O)cc1	KCNH2 3.1 inh -202, hERG WT inh -145
CCN(CC)c1ccc2cc(-c3nc(-c4ccc(OC)cc4)cs3)c(=O)oc2c1	KCNH2 3.1 inh -133, hERG WT inh -233, TRPV1 agonist inconclusive
O=C(NCCCN1CCCC1)c1ccc(CS(=O)(=O)c2ccc(Cl)cc2)o1	none
CC[N+](CC)(CC)CC(=O)Nc1ccc(SC(F)F)cc1	none
O=C(Nc1nnc(C2CCCCC2)s1)c1ccc(Br)s1	TRPV1 agonist 80
COc1ccccc1C1Nc2ccccc2NC2=C1C(=O)CC(C)(C)C2 (configuration not stated)	KCNH2 3.1 inh -194, hERG WT inh -129
Cc1ccc(/C=C/C(=O)Nc2cc(S(N)(=O)=O)ccc2O)cc1	none (no result: MBNL1-CUG inh)
CC1CCN(S(=O)(=O)c2ccc3c(c2)c(=O)c(C(=O)N2CCOCC2)cn3C)CC1	KCNH2 3.1 inh -127.1
C[C@@]12C(=O)N(CC3CCCO3)CC(=O)N1[C@H]1c3cc(Cl)ccc3OC[C@@H]1[C@@H]2c1ccccc1 (some centres not stated)	KCNH2 3.1 inh -93 (no result: MBNL1-CUG inh, TRPV1 potentiator, TRPV1 agonist)
CN(C)c1ccc(/C=C/C(=O)c2cccnc2)cc1	MBNL1-CUG inh inconclusive, TRPV1 agonist 84.9
COc1ccc2oc(C(=O)Nc3nc(C)cs3)c(C)c2c1	none (no result: MBNL1-CUG inh)
CCN(CC1CCCN(CCc2cccc(F)c2)C1)C(=O)c1ccc(CSC)o1 (configuration not stated)	KCNH2 3.1 inh -83.5
CC(C)NC(=O)N(C)C[C@H]1Oc2ccc(NC(=O)Cc3ccccc3)cc2C(=O)N([C@H](C)CO)C[C@@H]1C	none (no result: MBNL1-CUG inh, TRPV1 potentiator, TRPV1 agonist)
Cc1ccc(S(=O)(=O)Nc2ccc3c(c2)nc(CCN2CCN(c4ccccn4)CC2)n3C)cc1	KCNH2 3.1 inh -96
O=C(CN1CCN(C/C=C/c2ccccc2)CC1)NCc1ccccc1	KCNH2 3.1 inh -91 (no result: hERG WT inh)
CC(C)N(Cc1ccccc1)C(=O)C1CCCN(c2ncnc3c2nc2n3CCCCC2)C1 (configuration not stated)	KCNH2 3.1 inh -98, TRPV1 agonist inconclusive
CCN(CC)S(=O)(=O)c1ccc(N2CCOCC2)c(NS(=O)(=O)c2ccc(C)c(C)c2)c1	KCNH2 3.1 inh -94
CN(Cc1cn(-c2ccccc2)nc1-c1cc2ccccc2o1)C(=O)CCC(=O)O	none
CCCCCCCC(=O)Nc1cc(C(=O)NCCC)ccc1N1CCC2(CC1)CC(c1ccccc1)=NO2	KCNH2 3.1 inh -90.0, hERG WT inh -113.4
O=[N+]([O-])c1ccc(COc2ccc(Br)cc2CN2CCOCC2)cc1	MBNL1-CUG inh inconclusive, KCNH2 3.1 inh -90
Cn1c(O)c(N=NC(=O)CNC(=O)/C=C/c2ccccc2)c2ccccc21	MBNL1-CUG inh inconclusive, KCNH2 3.1 inh -184
CCN1C(=O)[C@H]2[C@@H](c3ccc(Cl)cc3)N3C(=O)CN(CC4CC4)C(=O)[C@@]3(Cc3ccccc3)[C@H]2C1=O	none
CCOC(=O)Cc1csc(NC(=O)/C=C/c2ccc(Cl)cc2)n1	none
CCc1ccc(NC(=O)COC(=O)CCc2nc3cc(S(=O)(=O)N(CC)CC)ccc3n2C)cc1	none
COc1ccc2c(c1OC)CN(C)CCc1cc3c(cc1C(=O)C2)OCO3	KCNH2 3.1 inh -84
COc1ccc(/C=C/CN2CCCC(C(=O)c3ccc(OC)c(F)c3)C2)cc1 (configuration not stated)	KCNH2 3.1 inh -90
O=C(CN1CCCCC1)N/N=C/c1ccccc1Br	none
CCN1CCN(Cc2c3ccccc3cc3ccccc23)CC1	MBNL1-CUG inh inconclusive
COc1ccc2cc(S(=O)(=O)NCc3cccnc3)ccc2c1	none
O=C(NC1CCCCC1)C(c1cc2c(cc1[N+](=O)[O-])OCO2)N1CCCCC1 (configuration not stated)	none (no result: KCNH2 3.1 inh, hERG WT inh)
O=C(CN1CCN(S(=O)(=O)c2ccc(Br)cc2)CC1)Nc1ccc(F)cc1F	KCNH2 3.1 inh -92
O=C(NCc1cccc(Br)c1)C1CC(c2ccccc2C(F)(F)F)=NO1 (configuration not stated)	none
O=C(N/N=C/c1ccc(Br)s1)c1ccccn1	MBNL1-CUG inh inconclusive, TRPV1 agonist 87
CN(c1ccccc1)S(=O)(=O)c1cccc(NC(=O)c2ccc(=O)[nH]n2)c1	none (no result: MBNL1-CUG inh, TRPV1 potentiator, TRPV1 agonist)
COC(=O)c1ccc(C(=O)OC)c(NC(=O)CN(c2ccc3c(c2)OCO3)S(C)(=O)=O)c1	KCNH2 3.1 inh -132.1
